Screening results as filed in PubChem BioAssay.
Only some compounds are listed: those with a hit (about 2.1% of all), similar ones and a draw of the others.
Giardia kill – kills Giardia lamblia. Giardia lamblia trophozoite viability. activity change, % at 7.66 µM, hits read low. actives 0.15% (n = 340,000). AID 540267; in the data active = activity change below about -80%; inconclusive = between about -30% and that limit;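 note: parasites exposed to compound for two days anaerobically before the ATP read; % is set by controls: 0 for no effect and ±100 for the full control effect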
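Anaerobic 48 hrs incubation at 37 deg C of 100 trophozoites/well with test compounds; ATPLite 1-Step luminescence, 15-30 min RT, reports cellular ATP as viability.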
ClpP mod – qHTS Assay for Activators of ClpP; Potency, µM (series often up to 57.5 µM), for the others: top-dose activity change, negative = active; purified B. subtilis ClpP, FRET peptide cleavage, 20 min; actives 1.9% (n = 340,000); active = well fitted falling curve with a large enough effect; inconclusive = small, poorly fitted or top-dose-only effect; inactive = no such curve, though single readings can be large or run the other way; note: potency is the fitted concentration of half-maximal effect; the source files actives as falling curves though it sought activators and does not explain the sign; nearly all actives have a fitted effect of over 65% in size
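Purified B. subtilis ClpP, 10 microg/mL final in Tris/HCl pH8 with KCl, BSA, glycerol and Tween-20, cleaved an Abz/nitrotyrosine-quenched decapeptide. Fluorescence (ex 320, em 430) was read at 0 and 20 min at room temperature. Delta was normalized to 5.8 microM ADEP and DMSO/no-enzyme controls.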
uPA generation – inhibitors of cell surface uPA generation; cell surface uPA generation assay, qHTS; Potency, µM (highest dose often 38.3 µM), without a hit: at the top dose activity change, negative = inhibition, most hits filed as inhibitors; actives 0.31% (n = 330,000); active = well fitted inhibition curve with a large enough effect; inconclusive = small, poorly fitted or top-dose-only effect; inactive = no such curve, though single readings can be large or run the other way; tested in mouse RAW 264.7 cells; note: potency is the fitted concentration of half-maximal effect; % is set by controls: 0 for no effect and ±100 for the full control effect; nearly all actives have a fitted effect of over 55% in size
B2AR arrestin – recruits beta-arrestin to the human beta2-adrenergic receptor; beta-arrestin recruitment to beta2AR, cell-based reporter; Potency, µM (top dose mostly 46.1 µM), inactives show at the highest dose activation, most hits filed as activators; actives 0.02% (n = 330,000);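 note: potency is the fitted concentration of half-maximal effect; 0% = DMSO controls and full agonism = EC100 isoproterenol or metaproterenol; nearly all actives have a fitted effect of over 65% in size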
Target sequence (P07550 whole entry, looked up): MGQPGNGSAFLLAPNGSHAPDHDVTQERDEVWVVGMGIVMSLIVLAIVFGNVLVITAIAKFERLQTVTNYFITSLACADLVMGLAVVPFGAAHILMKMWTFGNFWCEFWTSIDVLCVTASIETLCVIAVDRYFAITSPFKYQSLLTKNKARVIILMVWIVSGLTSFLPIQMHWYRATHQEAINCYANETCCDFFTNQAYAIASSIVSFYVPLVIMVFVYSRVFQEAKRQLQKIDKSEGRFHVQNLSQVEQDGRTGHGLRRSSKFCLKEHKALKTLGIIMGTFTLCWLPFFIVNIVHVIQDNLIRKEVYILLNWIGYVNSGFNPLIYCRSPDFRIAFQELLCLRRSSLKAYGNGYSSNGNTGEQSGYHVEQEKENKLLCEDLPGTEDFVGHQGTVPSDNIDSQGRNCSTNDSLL
Mito fusion act – mitochondrial division inhibition or fusion activation; S. cerevisiae fusion-defective mutant growth rescue, CellTiterGlo 48 h; Potency, µM (doses to about 46.1 µM), inactives show top-dose growth rescue (activation), hits mostly activators; actives 0.23% (n = 320,000); AID 485298; note: potency is the fitted concentration of half-maximal effect; % of control where 0% means no effect; nearly all actives have a fitted effect of over 45% in size
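Luminescent cell viability in 1536-well qHTS format served as the measure of rescued growth in ts fusion-mutant S. cerevisiae cultured on non-fermentable YPEG for 48 hours at 37C.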
p53 reactivator – re-activators of mutant p53; H1299 p53-A138V BP100-luciferase reporter, luminescence, 24 h; Potency, µM (doses to about 92.2 µM), for the others: at the highest dose activity change, positive = activation, actives largely listed as activators; actives 0.063% (n = 320,000); note: potency is the fitted concentration of half-maximal effect; % of control where 0% means no effect; nearly all actives have a fitted effect of over 45% in size
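H1299 (p53-null), stable ts p53-A138V + BP100-Luc; 1000 cells/well, Opti-MEM/10% FBS; cpd 4 pt, 1:5; 24 h, 37 deg C, 5% CO2; detection reagent 10 min RT; luminescence.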
ClpP validation – inhibits B. subtilis ClpP protease, hit validation; shares compounds with ClpP mod; purified B. subtilis ClpP, FRET-FV substrate cleavage, 20 min; Potency, µM (top dose mostly 57.5 µM), for the others: at the highest dose activity change, negative = inhibition, most hits filed as inhibitors; actives 40% (n = 470); AID 743245; note: potency is the fitted concentration of half-maximal effect; % is set by controls: 0 for no effect and ±100 for the full control effect; nearly all actives have a fitted effect of over 70% in size
Starred values were filed as active, the others as inactive; ? = inconclusive; / = no result given. Unless noted, calls come from the whole dose curve; as a rule, active = well fitted curve in the direction sought with a large enough effect; inconclusive = small, poorly fitted or top-dose-only effect, or another doubt; inactive = no such curve, though single readings can be large; an effect the other way counts as inactive or inconclusive.

SMILES | Giardia kill | ClpP mod | uPA generation | B2AR arrestin | Mito fusion act | p53 reactivator | ClpP validation
CCNC(=S)NNC(=O)c1cc(-c2cccc(OC)c2)nc2ccccc12 | -17 | 7% | -10% | -1% | -20% | ? | /
COc1cccc(NC(=O)CSc2nnc3[nH]c(=O)cc(-c4ccccc4)n23)c1 | / | 4% | / | / | / | / | /
CCN(CC)CCCNC(=O)CSc1nc(-c2ccc(OC)cc2)cc(C(F)(F)F)n1 | / | 5% | / | / | / | / | /
COc1ccc(NC(=O)c2sc3nc4c(c(-c5ccc(OC)cc5)c3c2N)C(=O)CC(C)(C)C4)cc1 | / | 1% | / | / | / | / | /
O=C(Nc1ccccc1N1CCN(C(=O)c2ccc(Cl)cc2)CC1)c1cccc(F)c1 | -17 | -6% | -6% | 0% | 4% | -7% | /
COc1ccc(NS(=O)(=O)c2ccc(C)c(C(=O)NNC(=O)c3ccccc3O)c2)cc1 | -1 | 72% | -1% | 0% | 11% | -6% | 0%
CCCCc1nc(Cl)c(C#N)c2c1CSC(C)(C)C2 | 18 | -1% | -23% | 0% | 5% | 3% | /
O=C(CSc1nc2nn(-c3ccccc3)c(=O)c-2c2n1CCCCC2)c1ccc(O)c(O)c1 | 2 | 1% | -4% | 0% | 3% | 28µM* | /
Oc1ccc(/C=C/c2ccc(/C=C/c3ccc(O)cc3)c(Br)c2)cc1 | / | / | / | / | -85% | / | -19%
COc1ccc(C)cc1NC(=O)C(OC(=O)c1cnc(C)cn1)c1ccccc1 (centres undefined) | -13 | 3% | -3% | 0% | 2% | 6% | /
CCCN1CCN(CCCNC(=O)Cn2nc(C)n3c(cc4c(OC)cccc43)c2=O)CC1 | / | 4.5µM* | / | / | / | / | 3.9µM*
Nc1nc2nc(-c3ccc(OCc4ccccc4)cc3)cc(C(F)(F)F)n2n1 | 24 | 7.1µM* | 2% | 0% | -2% | 2% | 17µM*
COc1ccc(CN(C)C(=O)CCl)cc1 | 0 | 1% | ? | 0% | 4% | -12% | /
COc1cccc(CNC(=O)COC(=O)c2ccc(S(C)(=O)=O)c([N+](=O)[O-])c2)c1 | -14 | 2% | / | / | / | / | /
CCOc1ccc(OCC)c(NC(=O)CCc2c(C)nc3c(c2C)c(=O)n(C)c(=O)n3C)c1 | / | -5% | / | / | / | / | /
O=C(Nc1ccc(OC(F)(F)F)cc1)c1cc2ccccn2n1 | / | -24% | / | / | / | / | /
Cc1ccc(-c2cc3ncc(C(=O)c4cc([N+](=O)[O-])ccc4O)cn3n2)cc1 | / | 8% | / | / | / | / | /
Cc1cc(=O)oc2cc(OCC(=O)OCC(=O)Nc3ccccc3C(C)C)ccc12 | -11 | 79% | 1% | -1% | 3% | 9% | ?
COc1ccc(-c2nc(-c3ccccc3)c(-c3ccccc3)[nH]2)cc1Br | / | 1% | / | / | / | / | /
O=C(COc1ccc(S(=O)(=O)N2CCOCC2)cc1)NCC1CCCO1 (centres undefined) | 7 | -4% | 8% | 0% | 0% | / | /
CCN(CC)CCCNC(=O)c1cn(CCOC)c(=O)c2c1c1ccccc1n2C | -2 | 10µM* | -1% | -1% | 0% | -2% | 22µM*
CCOC(=O)c1[nH]c2ccccc2c1NC(=O)c1cc(OCC)c(OCC)c(OCC)c1 | / | 45% | / | / | / | / | 12%
Cc1ccc2oc(-c3cc(NC(=O)c4ccco4)ccc3Cl)nc2c1 | / | -24% | / | / | / | / | /
C1=CN2CC=Cc3cc(/C=C/c4ccnc5ccccc45)cc(c32)C1 | / | -17% | / | / | / | / | /
Cc1cc(C)n2nc(NCc3ccccc3)nc2n1 | -7 | 10µM* | 1% | / | 22% | / | 24µM*
COc1ccccc1NC(=O)C(C)OC(=O)c1cc2ccccc2[nH]1 (centres undefined) | 22 | -16% | 3% | 0% | ? | 6% | /
CCCOc1ccc(Cn2c(=O)oc3ccc(C)cc32)cc1OC | 4 | 240% | 4% | 0% | 0% | -14% | -1%
Fc1ccc2nc(Nc3nc4c(F)cc(F)cc4s3)sc2c1 | -7 | 8.9µM* | 4% | 0% | 3% | 16% | ?
